According to PubChem BioAssay AID1508600 (Functional Genomics Laboratory (NCATS/FGL), 2020):
About 3,700 (7%) of roughly 53,000 sequences were called active.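 The calls were made as follows: active = gene knockdowns whose robust z-score for IL-1 alpha signal is at least 2 or at most -2, so actives lie on both sides; inactive = the rest.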 The entries come from a sample that favours actives as a whole.

experiment: Components of the Cytosolic LPS Sensing Pathway: Gene Identification via Genome-wide siRNA Screen; details: RAW264.7 macrophages, IL-1a HTRF, actives lie on both sides, screened at 100 nM (by protocol), cells primed 5 h with Pam3CSK4 first;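 also: robust z of the log signal after scaling to non-targeting control siRNA wells of the plate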
Method in brief: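 Using IL-1a HTRF as read-out, the screen measured release from RAW264.7 cells after 48h siRNA knockdown (100 nM), 5 h Pam3CSK4 priming and 24 h cytosolic LipidA. Values were expressed relative to negative-control wells as robust z-scores.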

z-score, active:
AUGCUUUGAUCAGUAUGAATT against Vmn1r188 -2.38
GGAGAUGAACCAUUAUGUCTT against Mycbp -2.03
GGCAAGCACAAUGAUCAUUTT against Trappc11 -2.36
GGGCCUUCACAAUGUCCUUTT against Brca1 2.68
CCAGCCGUAUUACAACUACTT against Bpnt1 2.12
GGAGGAAGAAGACUCAGAATT against Prkag2 3.46
GGACCGUCAGUGUCAUGGATT against Zfp397 -2.55
GGAAGUUGGUGAGCUGGUATT against Ccl17 2.4
GGCAUUGACGAGGAUGACCTT against Supt3 2.74
GGCCCUGUGUCAAAUCAGUTT against Zfand6 2.1
GCUUCCUACGGUGUGUCAATT against Hnrnpu -2.43
GGCGUGUAUCUAUACACACTT against Glp1r 3.1
GCUACAAUUGGCCUUAUCUTT against Stpg2 -3.03
GGUUCCUCUCAAAAUUCAATT against Gprc6a 3.13
GGUGCAGUUGAACUUCUACTT against Dnajc1 2.26
GCACUGUAUUCUUGAGCACTT against 1700020L24Rik 2.06
GGAUCACAGCAGAAGAAAUTT against Tmem144 -2.95
GGUGUCCAUGCUAGCUGUATT against Best2 2.97
CCCGGGUUGGGUGUACAUUTT against Sds 3.62
GGUACGUGAGAGAAUUCUGTT against Trem2 3.14
GCGAAUCUUGCUUCUGACCTT against H4c8 -2.13

z-score, inactive:
CGGAACACCAAUAAGAGAATT against Hgd -0.667
GGAAAAUCACAAUCACUUGTT against Ccdc43 -0.669
GGCUUCGCUCUGGUUUACUTT against Rap1b 0.323
CCAAACUUACAAAUAUGCGTT against Sgpp1 1.35
GGCUGCCAAGAAAAUCUAUTT against Rab14 0.363
GCAAAAGCUAAUAAACUUGTT against Acox2 0.921
GGCAUUUCUUUCACUAGCUTT against Olfr618 0.833
GGAUACAAGCCUUUUAACCTT against Sri -0.0625
GGCCAUUGAGCUCAACCCUTT against Sgta -1.88
CCGUCGUCCUAGAAAAACCTT against Nsun7 -1.18
GGAAGAGAGCAGAAAGAAGTT against Trim35 -0.135
GGUGUUGUCAGAAGUUUAATT against Slc22a13b 1.8
GGUGUCCAGUUCAUCCAGGTT against Vxn 1.15
GGGACUUUGAUUUUGAGAGTT against Ppp1r3f -1.58
GCAACUUUUAAUUGGUCUATT against Agrn -0.537
GCAAGCUAGAGAAAAUCAGTT against Serpinb3b -0.231
GGACUUUGAAAAGAGAAUUTT against Polb -0.213
GCAGUUAUAUGCUCAAGAUTT against Pik3r3 0.0211
CCAAAUAACCUGCUACGAGTT against Ffar2 0.905
GGCAACUGAAUGUUUCCUATT against Nudt19 -1.41
GGAGAAGAUAGAAGCUGAGTT against Rad23a -1.66
CCUCACCAAACCUUGUUGATT against Cd300lg -1.57
GGAUCAACAUCAGAGUUCUTT against Zfp119b -0.562
AUCUCUCGGUGGUGGACUGTT against Olfr1474 0.583
GAUCUAUCACCGGUACUGCTT against Gys1 0.154
GGUUUCCUUUAUCAAGAAGTT against Snrnp25 -0.00388
GCCGUCAGAUGACAACUAGTT against Lta 0.481
GGCUACCUUCUACCUAAGGTT against Cyp2g1 1.42
GCGGCUCAAACUCAUUUUGTT against Gm4841 1.21
GGAAAAGCUGGAGGAAGACTT against Tef 0.525
GGUUGGAAUUGUGCAAUAATT against Fbxo48 0.164
GCUGUAAUUCCUAAGUUAUTT against Ubxn6 0.268
GGAAAAUUACAGAAUUGGATT against Dnali1 0.323
GGAUCAUUGACAGUGAAUATT against Blk -1.35
GCAUGAAGAGCUAAUGCUATT against Eprs -0.364
CCUAGGGCUUUAGCUCUGATT against Msc -0.75
GGCUGUUCGUGCAAGCCUATT against Bahcc1 0.544
GGCUCUCAUUGAUGCAUGUTT against Cpeb4 -0.264
CGGCUAGAUGAUCCUACCUTT against Tsga13 -0.542
GCGAAAUCUUUGUCACUAATT against Sertad4 -0.201
GGAACACACCAUCAUCCAGTT against H2-Ea 1.29
GGGCAGCAAAGAAUUAACUTT against Ptpmt1 -0.619
CCAUAUCAGGCAUAGCAGUTT against Nthl1 -0.772
GCCAAGUAAAACCAAAUGUTT against Ldlrad4 -1.85
GCUACACAUGGGAACUAACTT against 4631405J19Rik 1.51
GCAAAACCCAACAACUCUGTT against Lig3 1.05
CGUACCAUGUAAAUUCUAUTT against Impa1 0.843
GGAGCAGAAAGAAAUUUCCTT against Gpa33 0.48
GGUGAAGAGACUGGAGAACTT against Cavin2 -0.277
GGAGCUCCUGUACGACUAUTT against Kmt5a -1.66
GGAACAGUCGGCCAUUUAATT against Tmem98 -0.553
GGUGACAGUUGUUCACAAATT against 4933405O20Rik -1.4
GCAAAGAGGCCUAAUUGAATT against B2m 1.16
CCAAAUCUGGUGUGAUUCATT against Arhgef4 -0.923
CGGUAGCCAUAUUAAUAUCTT against Spink2 0.417
GCUCAAUAGCUCAAAGUUUTT against Chsy3 -0.197
GGAAUGUGGUUUCCUGUUATT against Fscn3 0.502
GGUGGUGAAGCUAAAGCAGTT against Prkaca -1.58
GGCUCACAAUUGCUGUGUATT against Psg23 -0.566
GGAAGCUUUGGGAAACAGUTT against Bmp2 -0.226
GGUGGACUUAUAUGGUUUUTT against St3gal1 0.408
GGCAAUACGUGAAGAAAAATT against Baz1a -0.493
GGAUAAUGAAGAAUGCCAATT against Abca4 -0.533
GGGAAACUCUGUCCAAUUGTT against Eif2d 0.402
GGUCCUUAUCGCUUGGAUGTT against Vwa8 -0.202
CCUUACCAGGAAACAUAUUTT against Dennd10 -1.33
GCUGUGUAUGUAUUUCAUGTT against Rnf128 0.549
GGAAAGAUGUCAAAGAAAUTT against Gnat2 -1.14
GGACACUAUGCAAUCACCCTT against Rnf216 -0.481
CCUAGUAAUGUCCAUUGUGTT against Endod1 0.0364
GGAACGUAAACUAAGCCCGTT against Foxb1 0.458
GGCAGCCUGAACAUCAAUGTT against S100a13 1.47
CCCAAAACUUCGUUUGUGUTT against Vezf1 -0.973
UCAAACUAGGUGCUGUUGUTT against Olfr584 0.998
GGAUCUUCGUACUAGAGGCTT against Cenpx 0.0358
GGAUAAUUGAUCAUAGAGGTT against Ufm1 -0.495
GGAAUCUGUCAUGUGAAUATT against Slc1a5 -0.0766
GCCUUAAGAGAUGUAUUUCTT against Vmn1r33 -0.042
CGAAUUAUGGCACCGUCAATT against P2rx7 -0.647
CCUGACGAUCAAAUCACUGTT against Mvb12a 0.0387
GGUGAUUGCUGAAGACGAGTT against Fbxw8 -0.172
CGCAGAUGAUUAAGUUGGUTT against Olfr1000 0.961
GGGUUUCUGUGAGAGACAATT against Ube2f 1.01
GCAGCAUAGAGACUAAAUCTT against Usp17la 0.604
GCUUUCAAGUGGUUAUGAATT against Nsun6 0.0136
GGACAGGAAGAAAAGAAACTT against Vmn2r-ps11 -1.19
